Here are results for 19 compounds from PubChem BioAssay.

Values joined by “and” are separate entries in the source; they are usually repeats but may differ in a detail not shown here. Equal values may be shown once. For part of these data: Potency and affinity values are given separately. Where a structure was tested more than once in an assay, its records may differ in their call. Active and inactive are the calls of the source. Unless noted, no rule for the calls is given here.

Assay [1] can be described thus: antimalarial activity against Dd2 strain (AID 2302;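 active = growth inhibition above 50% at the single 2 µM test dose, taken to imply half-maximal potency below 2 µM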;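 also: 0% = DMSO untreated growth and 100% = chloroquine plus artemisinin killed control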). Particulars: P. falciparum Dd2 in RBCs, LDH growth readout, 72 h; at 2 µM; stronger effect = higher value.
A short description of assay [2]: HepG2 cytotoxicity, primary screen, cytotoxicity control for P. falciparum antimalarial project, cell-based, ATP luminescence (AID 2303;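 active = inhibition above 50%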;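 also: 0% = DMSO wells and 100% = digitonin-killed cells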). The settings on record: HepG2 viability, 24-48 h, at 10 µM, stronger effect = higher value.
Assay [3] deals with L-lactate dehydrogenase (Plasmodium falciparum (isolate CDC / Honduras)) (UniProt Q27743). Kind of assay: PfLDH activity inhibition – cell lysate, 3D7 strain, counter-screen for P. falciparum growth inhibition project (AID 2304).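 Also: 0% = vehicle and 100% = reference inhibitor.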 Particulars: P. falciparum 3D7 crude extract, LDH APAD/NBT absorbance; at 2 µM; stronger effect = higher value.
Assay [4] in a line: inhibition of 3D7 malaria parasite growth – strain 3D7 (AID 2306).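 Also: 0% = DMSO wells and 100% = chloroquine plus artemisinin control wells.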 Particulars: P. falciparum 3D7 erythrocytic growth, LDH absorbance, 72 h; at 2 µM; stronger effect = higher value.
In assay [5] the target is Calcium-dependent protein kinase 1 (Plasmodium falciparum (isolate 3D7)) (UniProt P62344). Nature of the assay: PfCDPK1 kinase inhibitors, biochemical, TCAMS library (AID 1159585; cut-off not given, nearly all actives have IC50 up to about 0.98 µM;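 also: inhibitors leave more ATP so luminescence rises with inhibition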). Particulars: recombinant PfCDPK1, Kinase-Glo ATP depletion luminescence.
Assay [6] concerns the target Plasmodium falciparum protein kinase 6 (PK6, PF3D7_1337100) (UniProt Q8IDW1). Nature of the assay: PfPK6 kinase inhibitors, biochemical, TCAMS library (AID 1159586). Particulars: recombinant PfPK6, Kinase-Glo ATP depletion luminescence.
Assay [7] addresses Protein kinase 7 (PK7), Plasmodium falciparum 3D7 (PF3D7_0213400) (UniProt Q7YTF7). Kind of assay: inhibition of Plasmodium PK7 catalytic activity – biochemical, TCAMS antimalarial set, Kinase-Glo luminescence (AID 1159587). Particulars: recombinant PfPK7, Kinase-Glo ATP depletion luminescence.
The target in assay [8] is Calcium-dependent protein kinase 4 (Plasmodium falciparum (isolate 3D7)) (UniProt Q8IBS5). Nature of the assay: PfCDPK4 kinase inhibitors, biochemical, TCAMS library (AID 1159588; cut-off not given, nearly all actives have IC50 up to about 0.91 µM). The settings on record: recombinant PfCDPK4, Kinase-Glo ATP depletion luminescence.
Assay [9] is described as follows: liver-stage malaria parasite growth inhibition, primary screen, cell-based, HepG2, luciferase luminescence, HepG2 viability (AID 624349; in the data active = parasite load remaining mostly below about 12%, no sharp cut-off; inactive = mostly above about 10%;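 also: 100% = mean of DMSO negative control wells on the same plate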). Particulars: P. berghei liver stage in HepG2, luciferase luminescence, concentration not given here; parasite load remaining: stronger effect = lower value; viability: measured here: HepG2 viability without parasites.
Assay [10] is described as follows: sensitizers of A549 cells to miR-34 induction, primary screen, imaging, A549 dox-inducible miR-34, nuclei and caspase counts (AID 1347080;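 active = compounds whose cell count with miR-34 switched on is under 0.7 times the count with it off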). Particulars: A549 miR-34 inducible, Hoechst nuclei count, 48 h.
Assay [11] has as its system F380Y. Nature of the assay: modulators of BK channel variants, profiling panel, selectivity assay, cell-based, U2OS BacMam, thallium flux, beta subunits (AID 1259406;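 active = thallium flux through the channel raised or lowered by more than 3 SD from vehicle-only wells, actives on both sides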;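 also: initial slope of Thallos dye fluorescence rise after thallium is added; log ratio against the mean of 0.3% DMSO vehicle wells on the same plate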). The settings on record: at 30 µM.
Assay [12] relates to F380Y/beta2Delta. The description is as above. The settings on record: at 30 µM.
Assay [13] has as its system R275C. The description is as above. Particulars: at 30 µM.
The subject of assay [14] is R275C/beta1. Described as above. Particulars: at 30 µM.
Assay [15] concerns R275C/beta2Delta. Described as above. Particulars: at 30 µM.
For assay [16], the system named is R275C/Slo1WT/beta2. The description is as above. Particulars: at 30 µM.

L-lactate dehydrogenase (Plasmodium falciparum (isolate CDC / Honduras)), sequence (Q27743 whole entry, looked up): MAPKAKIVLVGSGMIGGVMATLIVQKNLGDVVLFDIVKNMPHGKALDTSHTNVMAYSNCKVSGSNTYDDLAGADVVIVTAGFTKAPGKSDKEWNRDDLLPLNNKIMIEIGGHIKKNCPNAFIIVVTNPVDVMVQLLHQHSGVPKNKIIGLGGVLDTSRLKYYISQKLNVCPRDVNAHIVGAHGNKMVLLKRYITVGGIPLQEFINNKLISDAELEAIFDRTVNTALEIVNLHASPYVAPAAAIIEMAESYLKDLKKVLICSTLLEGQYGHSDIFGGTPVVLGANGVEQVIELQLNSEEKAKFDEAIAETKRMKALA
Calcium-dependent protein kinase 4 (Plasmodium falciparum (isolate 3D7)), sequence (Q8IBS5 whole entry, looked up): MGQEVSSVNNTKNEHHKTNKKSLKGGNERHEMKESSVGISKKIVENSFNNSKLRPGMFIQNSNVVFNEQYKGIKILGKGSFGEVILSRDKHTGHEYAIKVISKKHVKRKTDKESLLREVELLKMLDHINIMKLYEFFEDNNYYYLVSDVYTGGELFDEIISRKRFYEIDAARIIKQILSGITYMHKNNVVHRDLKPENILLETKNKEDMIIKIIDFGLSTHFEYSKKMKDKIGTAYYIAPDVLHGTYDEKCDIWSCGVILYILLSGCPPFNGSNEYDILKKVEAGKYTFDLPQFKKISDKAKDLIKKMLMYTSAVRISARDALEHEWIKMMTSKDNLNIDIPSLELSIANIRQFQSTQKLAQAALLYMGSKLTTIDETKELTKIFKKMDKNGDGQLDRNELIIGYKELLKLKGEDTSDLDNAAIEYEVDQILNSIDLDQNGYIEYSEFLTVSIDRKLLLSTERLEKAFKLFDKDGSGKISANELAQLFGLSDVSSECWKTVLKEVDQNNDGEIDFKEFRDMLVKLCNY
Plasmodium falciparum protein kinase 6 (PK6, PF3D7_1337100), sequence (Q8IDW1 1-305): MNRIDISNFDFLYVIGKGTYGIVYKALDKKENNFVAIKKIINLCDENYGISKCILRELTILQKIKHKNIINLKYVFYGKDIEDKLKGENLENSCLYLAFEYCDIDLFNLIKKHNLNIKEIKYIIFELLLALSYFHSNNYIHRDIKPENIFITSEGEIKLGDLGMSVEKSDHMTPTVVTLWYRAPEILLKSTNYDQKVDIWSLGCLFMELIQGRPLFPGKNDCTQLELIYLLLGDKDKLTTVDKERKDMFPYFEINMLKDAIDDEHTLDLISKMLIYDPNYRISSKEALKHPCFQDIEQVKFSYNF
Calcium-dependent protein kinase 1 (Plasmodium falciparum (isolate 3D7)), sequence (P62344 whole entry, looked up): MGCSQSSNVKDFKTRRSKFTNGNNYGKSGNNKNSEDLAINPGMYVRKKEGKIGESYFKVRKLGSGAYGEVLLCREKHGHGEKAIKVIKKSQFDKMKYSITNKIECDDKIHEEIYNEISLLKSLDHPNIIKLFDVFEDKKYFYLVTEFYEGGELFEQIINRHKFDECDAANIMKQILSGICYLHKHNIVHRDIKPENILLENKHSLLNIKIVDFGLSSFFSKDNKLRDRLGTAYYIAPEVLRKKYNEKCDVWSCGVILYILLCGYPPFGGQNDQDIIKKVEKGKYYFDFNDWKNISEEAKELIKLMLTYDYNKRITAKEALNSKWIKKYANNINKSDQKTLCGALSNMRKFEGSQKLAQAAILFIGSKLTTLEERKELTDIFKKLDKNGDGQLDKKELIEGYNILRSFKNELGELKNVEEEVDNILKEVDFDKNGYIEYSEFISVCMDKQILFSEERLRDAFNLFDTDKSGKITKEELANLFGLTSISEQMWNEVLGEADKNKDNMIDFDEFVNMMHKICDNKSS
Protein kinase 7 (PK7), Plasmodium falciparum 3D7 (PF3D7_0213400), sequence (Q7YTF7 1-343): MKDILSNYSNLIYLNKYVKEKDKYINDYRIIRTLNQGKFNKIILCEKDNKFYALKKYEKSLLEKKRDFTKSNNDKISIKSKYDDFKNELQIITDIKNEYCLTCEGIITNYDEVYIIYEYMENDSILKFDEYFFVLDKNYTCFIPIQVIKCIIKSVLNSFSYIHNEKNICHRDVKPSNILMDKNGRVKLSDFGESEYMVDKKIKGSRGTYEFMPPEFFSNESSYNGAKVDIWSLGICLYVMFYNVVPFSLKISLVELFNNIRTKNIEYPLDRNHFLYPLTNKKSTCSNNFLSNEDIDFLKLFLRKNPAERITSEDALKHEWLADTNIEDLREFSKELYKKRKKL

As for `C/C=C1/CN2CC[C@H]1C[C@H]2[C@H](O)c1ccnc2ccc(O)cc12`, the results for the growth inhibition in assay [1] and in assay [4] were 11% (inactive) and 99% (active), respectively. Also, the inhibition was -2% (inactive) in [2] and -3% (inactive) in [3]. Moreover, the result in assay [5], in assay [6], in assay [7] and in assay [8] was inactive.
In the case of `CCC1=C[C@@H]2CN(C1)Cc1c([nH]c3ccccc13)[C@@](C(=O)OC)(c1cc3c(cc1OC)N(C)[C@H]1[C@@](O)(C(=O)OC)[C@H](O)[C@]4(CC)C=CCN5CC[C@]31[C@@H]54)C2`, the growth inhibition was 99% (active) in [1] and 98% (active) in assay [4]. In [3], the inhibition was -1% (inactive). The outcome in [5], in [6], in [7] and in [8] was inactive.
With `O=C(C=Cc1ccccc1C(F)(F)F)NC1CCC(CN2CCC(c3c[nH]c4ccccc34)CC2)CC1` (stereo not given), the growth inhibition in assay [1] is 47% (inactive) and 90% (active); in assay [4], 102% (active). Besides, the inhibition in assay [2] is 47% (inactive) and 73% (active); in [3], -1% (inactive) and 1% (inactive). Further, the result in assay [5], in assay [6], in assay [7] and in assay [8] was inactive.
For the compound `CC(Cc1ccc(S(=O)(=O)N(C(C)C)C(C)C)cc1)NCC(O)c1cccc(C(F)(F)F)c1` (stereo not given), the growth inhibition is 93% (active) in assay [1] and 96% (active) in assay [4]. The inhibition in assay [2] was 21% (inactive); in assay [3] it was 4% (inactive). Also, the outcome in [5], in assay [6], in assay [7] and in [8] was inactive.
With `COC(=O)c1ccc(CC(C)NCC(O)c2ccc3ccc4ccccc4c3c2)cc1` (stereo not given), the growth inhibition is 97% (active) in assay [1] and 100% (active) in [4]. In addition, the inhibition in assay [2] was 21% (inactive); in assay [3], -2% (inactive). In addition, the outcome in assay [5], in [6], in assay [7] and in assay [8] was inactive.
Take `O=C(/C=C/c1ccc(Cl)c(Cl)c1)N1CCC(CN2CCC(c3c[nH]c4ccc(O)cc34)CC2)CC1`: the growth inhibition in assay [1] was 100% (active); in assay [4] it was 101% (active). The inhibition is 44% (inactive) in assay [2] and -7% (inactive) in assay [3]. In addition, the result in assay [5], in [6], in assay [7] and in assay [8] was inactive.
For `CN1CC=C(c2c[nH]c3ccc(C(=O)c4nccs4)cc23)CC1`, the figures for the growth inhibition in assay [1] and in assay [4] were 73% (active) and 89% (active), respectively. In addition, in assay [3], the inhibition was 7% (inactive). Further, the outcome in assay [5], in [6], in assay [7] and in [8] was inactive.
Regarding `O=C(C=Cc1ccc(F)c(Br)c1)NC1CCC(CN2CCC(c3c[nH]c4ccccc34)CC2)CC1` (stereo not given), the growth inhibition in [1] is 67% (active) and 50% (active); in assay [4] it was 103% (active) and 102% (active). The inhibition in [2] was 39% (inactive) and 28% (inactive); in assay [3] it was 2% (inactive) and 5% (inactive). The outcome in assay [5], in assay [6], in assay [7] and in assay [8] was inactive.
`O=C(/C=C/C=C/c1ccccc1)NC1CCC(CN2CCC(c3c[nH]c4ccccc34)CC2)CC1` (stereo not given): the growth inhibition in assay [1] was 66% (active); in [4] it was 100% (active). For the same compound, the results for the inhibition in assay [2] and in assay [3] were 49% (inactive) and 7% (inactive), respectively. The result in assay [5], in assay [6], in assay [7] and in assay [8] was inactive.
Turning to `CCOC(=O)c1cncn1[C@H](C)c1ccccc1`, the parasite load remaining in [9] is 110% (inactive). In assay [9], this compound had a viability of 75.6%. Also, the fold change is 0.964 (inactive) in assay [10] (stronger effect = lower value) and 0.785 in [10] (measured here: relative caspase fold change +Dox/-Dox). Also, the cell count in [10] (measured here: total cells with miR-34 induction, stronger effect = lower value) worked out at 9210; in [10] (measured here: total cells without miR-34 induction), 9560. The log fold change Tl+ flux in assay [11] is -0.0483 (inactive); in [12], -0.0261 (inactive); in assay [13] it was 0.000434 (inactive); in assay [14] it was 0.000109 (inactive); in assay [15], 0.0419 (inactive); in assay [16], 0.023 (inactive).
`COc1ccc(C(=O)c2ccc3[nH]cc(C4=CCN(C)CC4)c3c2)cc1`: the growth inhibition is 55% (active) in [1] and 88% (active) in assay [4]. Also, the inhibition in [3] was 4% (inactive). Further, the outcome in assay [5], in [6], in assay [7] and in assay [8] was inactive.
On to `Oc1ccc(Cl)cc1CN1CCC(CCOC(c2ccccc2)c2ccc(Cl)cc2)CC1` (stereo not given), for which the figures for the growth inhibition in assay [1] and in assay [4] were 100% (active) and 98% (active), respectively. The inhibition in [2] was 32% (inactive); in [3] it was 2% (inactive). Further, the outcome in assay [5], in assay [6], in assay [7] and in assay [8] was inactive.
Consider `CSC(=NCc1ccccc1Cl)NC(N)=N[N+](=O)[O-]`, for which the log fold change Tl+ flux was 0.0102 (inactive) in assay [11]; 0.00986 (inactive) in [12]; -0.0153 (inactive) in assay [13]; -0.0278 (inactive) in assay [14]; 0.0233 (inactive) in assay [15]; -0.0343 (inactive) in [16].
Consider `N#Cc1ccc(N(CC(=O)NCCc2ccccc2)CC2CC2)c2ccccc12`, for which the growth inhibition is 48% (inactive) in assay [1] and 99% (active) in assay [4]. Besides, the inhibition is 0% (inactive) in [2] and -3% (inactive) in [3]. Moreover, the outcome in assay [5], in [6], in assay [7] and in assay [8] was inactive.
Regarding `Cc1ccc(CC(C)NCC(O)c2cccc(Br)c2)cc1` (stereo not given), the growth inhibition in assay [1] was 97% (active); in [4] it was 99% (active). Besides, the inhibition is 7% (inactive) in assay [2] and 3% (inactive) in assay [3]. The outcome in [5], in assay [6], in assay [7] and in [8] was inactive.
In the case of `CN1C(=O)[C@H](NC(=O)[C@@H](Cc2ccccc2)NC(=S)Nc2ccccc2)N=C(c2ccccc2)c2ccccc21`, the growth inhibition in [1] was 23% (inactive); in [4] it was 86% (active). Moreover, the inhibition is -8% (inactive) in assay [2] and -1% (inactive) in assay [3]. The outcome in [5], in [6], in assay [7] and in assay [8] was inactive.
Consider `CCN(CC)CCN1C(=O)C(O)(c2ccccc2Cl)c2c1cc(C(N)=O)cc2C(F)(F)F` (stereo not given), for which the growth inhibition in [1] is 86% (active); in assay [4], 101% (active). Besides, the inhibition in assay [2] was 16% (inactive); in assay [3], -4% (inactive). Besides, the result in assay [5], in assay [6], in assay [7] and in assay [8] was inactive.
Turning to `CCC(C)(C)N[C@@H](C)[C@@H](O)c1ccc(C(F)(F)F)cc1`, the values for the growth inhibition in assay [1] and in assay [4] were 90% (active) and 97% (active), respectively. For the same compound, the inhibition in assay [3] was 2% (inactive). The result in assay [5], in assay [6], in assay [7] and in assay [8] was inactive.
For the compound `CCCCCCC(CC)c1cc(O)c2c(c1)OC(C)(C)c1ccncc1-2` (stereo not given), the results for the growth inhibition in assay [1] and in assay [4] were 52% (active) and 94% (active), respectively. The inhibition in assay [2] is -1% (inactive); in assay [3], -6% (inactive). Moreover, the result in assay [5], in assay [6], in assay [7] and in assay [8] was inactive.
